Measurements taken from PubChem BioAssay (NCI).
“And” between values parts separate entries of the source, which are not always exact repeats. Equal values may be shown once. Compounds without any hit were thinned out: in the full panel of roughly 83,000, 20% have a hit.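 Cell lines were cultured in 96-well plates, exposed to a single compound concentration, and assessed for percent growth 48 hours later.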 Unmarked numbers belong to inactive results. The source made the active and inactive calls. Rule for the calls: active = growth percent below 10; inactive = the rest.

Tested on: MDA-MB-468 breast
Test: NCI-60 one-dose screen, 48 h (100 = growth as untreated, 0 = no growth, -100 = all killed)
Conditions: 10 µM unless noted

| Compound | growth |
| --- | --- |
| O=C(c1ccccc1)N(C(=S)NCCc1ccc(Cl)cc1)c1ccc(Cl)cc1 | 16.7% |
| COc1ccc(/C=c2/c(=O)[nH]c3nc4sc(C)c(C)c4c(=O)n23)cc1 | 83.1% |
| COc1ccc(NC(=O)c2cc(OC)c(OC)c(OC)c2)cc1O | 29.8% |
| c1ccc2cc(-c3n(Cc4ccc5ccccc5n4)c4ccccc4[n+]3Cc3ccc4ccccc4n3)ccc2c1 | -36% (active) |
| Nc1ncnc2[nH]c(=O)[nH]c12 | 97.8% |
| Cc1cc(C)n(CC(=O)Nc2ccc(-c3nc4ccccc4s3)cc2)n1 | -3.57% (active) |
| CC1CCN(C(=S)SCC(=O)NC(=O)c2ccccc2)CC1 | 119% |
| Cc1ccccc1N1C(=O)c2cc(S(N)(=O)=O)c(Cl)cc2NC1C (configuration not stated) | 119% |
| CCO/C=N/C1=C(C#N)C(c2ccc(OC)cc2)c2sc3c(F)cccc3c2O1 (configuration not stated) | 17.7% |
| N#Cc1c(-c2ccc(F)cc2)nc(N/N=C/c2c[nH]c3ccccc23)nc1N1CCOCC1 | 25.2% |
| CCN(CC)CCN1C(=O)c2c(c3c4ccccc4[nH]c3c3ccc4ccccc4c23)C1=O | 79.5% |
| CCN(CC)CCCC(Cc1ccccc1)Nc1c2ccc(Cl)cc2nc2ccc(OC)cc12 (configuration not stated) | -72.3% (active) |
| CC(C)(C)OC(=O)NCCc1ccc(N)cc1 | 94.3% |
| O=C1/C(=C/C(Cl)=C/c2ccccc2)SC(=S)N1CCc1ccc(O)cc1 | -36.2% (active) |
| CN1CCN(c2nc(C3=C(c4c[nH]c5ccccc45)C(=O)NC3=O)c3ccccc3n2)CC1 | 131% |
| O=C(Nc1cccc(-n2ccc3c(NC(=O)c4ccccc4)nccc32)c1)c1ccc(N2CCOCC2)c(C(F)(F)F)c1 | -2.66% (active) |
| COc1ccc(-c2c(C(N)=O)c(N)n(Cc3nc4ccccc4[nH]3)c(=O)c2C#N)c(OC)c1 | 99.2% |
| CCCCCCCCNC(=O)[C@@H](N)CSCOC(C)=O | 89.8% |
| OC(COc1ccccc1Cl)COc1ccccc1Cl | 102% |

| Compound | growth |
| --- | --- |
| CCNC(=O)N1CCc2cc(OC)c(OCCc3ccc(OC)cc3)cc2C1c1ccc(OC)cc1C (configuration not stated) | 12.6% |
| COC(=O)[C@H](CCCCNC(=O)OCc1ccccc1)NC(=O)[C@@H](NC(=O)Nc1cc(C(F)(F)F)cc(C(F)(F)F)c1)C(C)C | -12.9% [100 µM] (active) |
| Cc1cc(N2CCCCC2)nc(N2CCN(CC(=O)Nc3ccc4c(ccn4Cc4ccccc4)c3)CC2)n1 | 37.6% |
| Cn1cc(-c2ccc3cc(-c4ccc(CC(=O)Nc5cc(C(C)(C)C)nn5C)cc4)cnc3c2)cn1 | -6.24% (active) |
| c1ccc2nc(-c3ccc4ccccc4n3)ccc2c1 | 78.9% |
| CN1C(=O)C(N=Nc2ccc([N+](=O)[O-])cc2)SC1=S (configuration not stated) | 84.6% and 85.1% |
| Cc1cc(C(O)(c2ccc(Nc3ccccc3)cc2)c2ccc(Nc3ccc(S(=O)(=O)O)cc3)cc2)ccc1N (configuration not stated) | -71.3% (active) |
| O=C(O)c1cn(C2CC2)c2cc(N3CCN(C(=O)Nc4nc(-c5ccc(Cl)cc5)cs4)CC3)c(F)cc2c1=O | 9.76% (active) |
| CCCCCc1ccc(S(=O)(=O)Nc2cccc(-c3csc(NC(=O)CN4CCN(CCO)CC4)n3)c2)cc1 | 84.8% |
| Cc1[nH]c(C(=O)Nc2ccc(S(=O)(=O)N3CCCCC3)cc2OCCOCCOCCOCCOCCOCCOCCOCCOCCOc2cc(S(=O)(=O)N3CCCCC3)ccc2NC(=O)c2[nH]c(C)c3c2CCCCC3=O)c2c1C(=O)CCCC2 | -11.1% (active) |
| Cc1cc(=O)oc2cc(OCCCOc3ccc(/C=C/C(=O)Nc4ccc(Br)cc4)cc3)ccc12 | 75.9% |
| COc1cc2c(c(OC)c1OC)-c1ccc(N)c(=O)cc1[C@@H](NC(C)=O)CC2 | 0.226% (active) |
| O=C(/C=C/c1c[nH]c2ccccc12)c1cc2ccccc2o1 | 121% |
| Clc1ccc2c(Nc3ccc4oc(NCCN5CCCC5)nc4c3)ccnc2c1 | 70.6% |
| COc1ccc(-c2nc(/C=C3\SC(=NCc4ccccc4)NC3=O)c3ccccn23)cc1 | -56.9% (active) |
| O=C1/C(=C/c2cccc(Cl)c2)CCc2ccccc21 | 93.5% |
| c1cc2c(cc1-c1cnc3nonc3n1)OCO2 | 84.6% |
| Nc1ccc(-c2ccc(N)c(Br)c2)cc1Br | 19.8% |
